Experimental data published in PubChem BioAssay (NCATS).
Inconclusive results are not listed. Calls of active or inactive are those of the source. Unless noted, calls come from the whole dose curve; as a rule, active = well fitted curve in the direction sought with a large enough effect; inconclusive = small, poorly fitted or top-dose-only effect, or another doubt; inactive = no such curve, though single readings can be large; an effect the other way counts as inactive or inconclusive.

Experiments:
[1] = molecular target: ATP-dependent 6-phosphofructokinase (Trypanosoma brucei brucei) (UniProt O15648); assay: qHTS Assay to Find Inhibitors of T. brucei phosphofructokinase: hit validation (AID 492961);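 note: luminescence reports ADP formed as PFK phosphorylates fructose-6-phosphate with ATP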
Procedure, shortened: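 Measures ADP output of PFK (1.25 nM) at 0.1 mM ATP, 0.5 mM F6P, pH 8.0 TEA buffer with 5 mM MgCl2. No-enzyme wells define full inhibition; uninhibited enzyme wells define zero.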

[2] = molecular target: Luciferin 4-monooxygenase (Photinus pyralis) (UniProt P08659); assay: Biochemical firefly luciferase enzyme assay for NPC (AID 624030);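 note: purified P. pyralis luciferase at 10 nM with luciferin and ATP substrate; nearly all actives have a fitted effect of over 70% in size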
Procedure, shortened: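 Direct inhibition of firefly luciferase enzyme (10 nM final, 50 mM Tris Acetate) assessed by luminescence within 5 minutes. Percent activity scaled between DMSO and PTC124 positive control, with concentration-effect curves classified by fit quality and response.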

[3] = S16 Schwann cell PMP22 intronic element firefly luciferase assay (AID 624032); note: potency is the fitted concentration of half-maximal effect; nearly all actives have a fitted effect of over 30% in size
Procedure, shortened: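 Luciferase reporter of PMP22 intronic-element expression in stably transfected S16 rat Schwann cells, read by ONE-Glo luminescence after 24 h compound exposure at 37 C. Activity scaled between DMSO (0%) and positive-control PTC124; concentration-effect curves quality-classified.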

[4] = S16 Schwann cell PMP22 intronic element beta-lactamase assay (AID 624044; calls by dose curve; note: potency is the fitted concentration of half-maximal effect; nearly all actives have a fitted effect of over 15% in size)
Procedure, shortened: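 Rat S16 Schwann cells with beta-Lac driven by a PMP22 intronic element, compound-treated 24 h at 37 °C. LiveBLAzer FRET B/G read: 460 nm normalized to potassium clavulanate vs DMSO; 535 nm FRET as viability; concentration-effect curves classified.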

Furin (Homo sapiens) = Furin (Homo sapiens) (UniProt P09958); assay: Furin counterscreen qHTS for Zika virus inhibitors (AID 1347149);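 note: purified recombinant full-length human furin enzyme at 5 nM; fluorescence gain from furin cutting a BOC-RVRR-AMC peptide substrate over 15 min; top concentration of the series differs between compounds; nearly all actives have a fitted effect of over 70% in size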
Procedure, shortened: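 Fluorogenic cleavage of BOC-RVRR-AMC (2 microM final, Km ~15 µM) was monitored (ex 340, em 450 nm) at 37C after 15 min RT preincubation of 5 nM furin with compounds in HEPES pH 7.0 buffer with CaCl2 and Triton X-100. Percent inhibition was fitted to a 4-parameter Hill curve.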

[5] = test system: Zika virus NS2B-NS3 protease (unlinked); assay: Optimization of GU AMC qHTS for Zika virus inhibitors: Unlinked NS2B-NS3 protease assay (AID 1347151); note: nearly all actives have a fitted effect of over 80% in size
Procedure, shortened: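 Noncovalent complex of NS2B hydrophilic domain and NS3 protease domain, 25 nM final, in 10 mM Tris-HCl pH 8.0, 0.01% Tween 20. AMC fluorescence change over 15 min at room temperature was fitted to a 4-parameter Hill equation.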

[6] = Vero cells viability qHTS for Zika virus inhibitors (AID 1347167)
Procedure, shortened: (§1)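 Compounds were tested in concentration series on cells grown in DMEM containing 4% FBS. After 24 to 48 hours, cellular ATP was measured by luminescence with CellTiter Glo.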

[7] = HepG2 cells viability qHTS for Zika virus inhibitors (AID 1347168); note: potency is the fitted concentration of half-maximal effect
Procedure, shortened: as §1

[8] = Tertiary RLuc qRT-PCR qHTS assay for Zika virus inhibitors (AID 1347169); note: potency is the fitted concentration of half-maximal effect; nearly all actives have a fitted effect of over 55% in size
Procedure, shortened: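 Vero cells (1,000 per well) plated overnight at 37 degrees C, treated with compound in DMSO, then infected with recombinant ZIKV-RLuc (Cambodian) at MOI 1-2 for 48-72 hrs. Live-cell Renilla luciferase substrate added; luminescence read after 1-1.5 hrs.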

[9] = qHTS profiling for inhibitors of Plasmodium falciparum proliferation (AID 504749); note: potency is the fitted concentration of half-maximal effect; nearly all actives have a fitted effect of over 60% in size; conditions: P. falciparum in erythrocytes, SYBR Green DNA, 72 h
Procedure, shortened: (§2)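 Infected RBCs, 0.3% parasitemia/2.5% Hct final; cpd 72 h, 37 C, 5% CO2; lysis buffer with saponin/triton/SYBR Green I, o/n RT dark; FI 485/535; norm. to artemisinin (0.29 uM) and DMSO.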

3D7 = assay: as above; conditions: P. falciparum in erythrocytes, SYBR Green DNA, 72 h; series mostly up to 28.7 µM
Procedure, shortened: as §2

7G8 = assay: as above; conditions: P. falciparum in erythrocytes, SYBR Green DNA, 72 h; series mostly up to 28.7 µM
Procedure, shortened: as §2

AA1029 = assay: as above; conditions: P. falciparum in erythrocytes, SYBR Green DNA, 72 h; series mostly up to 28.7 µM
Procedure, shortened: as §2

AS120 = assay: as above; conditions: P. falciparum in erythrocytes, SYBR Green DNA, 72 h; series mostly up to 28.7 µM
Procedure, shortened: as §2

ATS189 = assay: as above; conditions: P. falciparum in erythrocytes, SYBR Green DNA, 72 h; series mostly up to 28.7 µM
Procedure, shortened: as §2

ATS95 = assay: as above; conditions: P. falciparum in erythrocytes, SYBR Green DNA, 72 h; series mostly up to 28.7 µM
Procedure, shortened: as §2

C2A = assay: as above; conditions: P. falciparum in erythrocytes, SYBR Green DNA, 72 h; series mostly up to 28.7 µM
Procedure, shortened: as §2

CP185 = assay: as above; conditions: P. falciparum in erythrocytes, SYBR Green DNA, 72 h; series mostly up to 28.7 µM
Procedure, shortened: as §2

CP191 = assay: as above; conditions: P. falciparum in erythrocytes, SYBR Green DNA, 72 h; series mostly up to 28.7 µM
Procedure, shortened: as §2

CP192 = assay: as above; conditions: P. falciparum in erythrocytes, SYBR Green DNA, 72 h; series mostly up to 28.7 µM
Procedure, shortened: as §2

CP194 = assay: as above; conditions: P. falciparum in erythrocytes, SYBR Green DNA, 72 h; series mostly up to 28.7 µM
Procedure, shortened: as §2

CP201 = assay: as above; conditions: P. falciparum in erythrocytes, SYBR Green DNA, 72 h; series mostly up to 28.7 µM
Procedure, shortened: as §2

CP203 = assay: as above; conditions: P. falciparum in erythrocytes, SYBR Green DNA, 72 h; series mostly up to 28.7 µM
Procedure, shortened: as §2

CP211 = assay: as above; conditions: P. falciparum in erythrocytes, SYBR Green DNA, 72 h; series mostly up to 28.7 µM
Procedure, shortened: as §2

CP215 = assay: as above; conditions: P. falciparum in erythrocytes, SYBR Green DNA, 72 h; series mostly up to 28.7 µM
Procedure, shortened: as §2

CP217 = assay: as above; conditions: P. falciparum in erythrocytes, SYBR Green DNA, 72 h; series mostly up to 28.7 µM
Procedure, shortened: as §2

CP237 = assay: as above; conditions: P. falciparum in erythrocytes, SYBR Green DNA, 72 h; series mostly up to 28.7 µM
Procedure, shortened: as §2

CP238 = assay: as above; conditions: P. falciparum in erythrocytes, SYBR Green DNA, 72 h; series mostly up to 28.7 µM
Procedure, shortened: as §2

CP247 = assay: as above; conditions: P. falciparum in erythrocytes, SYBR Green DNA, 72 h; series mostly up to 28.7 µM
Procedure, shortened: as §2

CP250 = assay: as above; conditions: P. falciparum in erythrocytes, SYBR Green DNA, 72 h; series mostly up to 28.7 µM
Procedure, shortened: as §2

CP252 = assay: as above; conditions: P. falciparum in erythrocytes, SYBR Green DNA, 72 h; series mostly up to 28.7 µM
Procedure, shortened: as §2

CP256 = assay: as above; conditions: P. falciparum in erythrocytes, SYBR Green DNA, 72 h; series mostly up to 28.7 µM
Procedure, shortened: as §2

CP260 = assay: as above; conditions: P. falciparum in erythrocytes, SYBR Green DNA, 72 h; series mostly up to 28.7 µM
Procedure, shortened: as §2

Measured: Potency

Luciferin 4-monooxygenase (Photinus pyralis), sequence (P08659 whole entry, looked up): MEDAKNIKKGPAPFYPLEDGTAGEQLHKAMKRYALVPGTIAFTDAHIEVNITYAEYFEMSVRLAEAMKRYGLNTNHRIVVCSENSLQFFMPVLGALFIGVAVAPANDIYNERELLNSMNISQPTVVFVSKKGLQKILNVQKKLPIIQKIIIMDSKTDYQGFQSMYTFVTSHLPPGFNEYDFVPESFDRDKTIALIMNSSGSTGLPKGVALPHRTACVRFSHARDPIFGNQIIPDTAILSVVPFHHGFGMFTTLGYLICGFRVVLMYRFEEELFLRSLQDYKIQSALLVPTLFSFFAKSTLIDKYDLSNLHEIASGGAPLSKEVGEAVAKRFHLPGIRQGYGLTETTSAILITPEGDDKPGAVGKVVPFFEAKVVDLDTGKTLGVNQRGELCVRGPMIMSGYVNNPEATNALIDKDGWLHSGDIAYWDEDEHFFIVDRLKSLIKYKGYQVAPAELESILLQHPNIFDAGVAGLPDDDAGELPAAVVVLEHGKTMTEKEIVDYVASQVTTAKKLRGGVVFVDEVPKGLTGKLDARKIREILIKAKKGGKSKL
ATP-dependent 6-phosphofructokinase (Trypanosoma brucei brucei), sequence (O15648 whole entry, looked up): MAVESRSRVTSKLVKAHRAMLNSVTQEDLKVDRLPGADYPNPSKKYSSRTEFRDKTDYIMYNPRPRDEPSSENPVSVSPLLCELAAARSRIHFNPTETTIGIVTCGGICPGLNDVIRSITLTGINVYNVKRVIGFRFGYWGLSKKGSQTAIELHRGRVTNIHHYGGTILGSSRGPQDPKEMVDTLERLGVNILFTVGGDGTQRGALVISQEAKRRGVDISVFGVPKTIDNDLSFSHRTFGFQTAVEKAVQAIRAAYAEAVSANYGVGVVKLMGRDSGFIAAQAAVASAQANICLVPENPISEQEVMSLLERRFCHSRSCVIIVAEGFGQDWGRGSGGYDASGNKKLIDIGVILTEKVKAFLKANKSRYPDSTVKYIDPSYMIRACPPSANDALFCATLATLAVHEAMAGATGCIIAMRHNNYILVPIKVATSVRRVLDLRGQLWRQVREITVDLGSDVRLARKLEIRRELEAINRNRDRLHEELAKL
Furin (Homo sapiens), sequence (P09958 whole entry, looked up): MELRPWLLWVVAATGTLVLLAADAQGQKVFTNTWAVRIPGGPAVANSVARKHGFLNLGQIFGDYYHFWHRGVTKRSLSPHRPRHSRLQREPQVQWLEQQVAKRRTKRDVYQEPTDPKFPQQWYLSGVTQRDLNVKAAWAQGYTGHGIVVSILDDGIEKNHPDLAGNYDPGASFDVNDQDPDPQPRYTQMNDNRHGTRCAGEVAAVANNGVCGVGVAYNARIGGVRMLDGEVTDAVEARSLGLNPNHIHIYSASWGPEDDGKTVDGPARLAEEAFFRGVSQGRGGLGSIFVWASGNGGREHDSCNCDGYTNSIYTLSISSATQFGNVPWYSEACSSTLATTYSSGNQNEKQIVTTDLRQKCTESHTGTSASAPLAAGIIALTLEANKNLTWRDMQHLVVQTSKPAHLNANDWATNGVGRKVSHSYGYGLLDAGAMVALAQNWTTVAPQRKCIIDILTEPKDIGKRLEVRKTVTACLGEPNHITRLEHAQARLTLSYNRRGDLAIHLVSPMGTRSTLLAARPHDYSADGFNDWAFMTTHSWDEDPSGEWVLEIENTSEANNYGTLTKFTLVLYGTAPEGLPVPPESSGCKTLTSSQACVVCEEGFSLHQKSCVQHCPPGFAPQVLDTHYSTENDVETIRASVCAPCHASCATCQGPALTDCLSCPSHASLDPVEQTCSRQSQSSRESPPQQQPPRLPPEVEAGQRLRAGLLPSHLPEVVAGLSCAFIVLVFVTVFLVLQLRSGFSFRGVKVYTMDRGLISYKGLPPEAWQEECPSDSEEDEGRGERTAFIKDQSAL

CC(C)C[C@@H](NC(=O)[C@H](Cc1ccccc1)NC(=O)c1cnccn1)B(O)O
active: [3] 0.0036 µM | [4] 0.0126 µM | [7] 0.0426 µM | [8] 0.0269 µM | [9]; parasite line A 0.0891 µM | [9]; parasite line B 0.0631 µM | 3D7 0.126 µM | 7G8 0.0316 µM | AA1029 0.0708 µM | AS120 0.1 µM | ATS189 0.112 µM | ATS95 0.0562 µM | C2A 0.126 µM | CP185 0.112 µM | CP191 0.0891 µM | CP192 0.151 µM | CP194 0.426 µM | CP201 0.601 µM | CP203 0.169 µM | CP211 0.757 µM | CP215 0.536 µM | CP217 0.126 µM | CP237 0.0794 µM | CP238 0.112 µM | CP247 0.126 µM | CP250 0.1 µM | CP252 0.0891 µM | CP256 0.126 µM | CP260 0.112 µM
inactive: [1] | [2] | Furin (Homo sapiens) | [5] | [6]
